# The entries come from a sample that favours the strongest signals as a whole.
# B1: Gs78B-bfa-542-29-542 (Bacteroides fragilis) (protein)
# chain: SEDINRNPLLPTKEDEKMDGVIYGAYLPNLEKSVIPIGTASESTEPVNRYQIGVNLAGDAWAGYMSPRDNKFNGSKNFTNYFMYENWVNYVYSFMVTDVYSPWMQIKRISQDEGTRNDEIYALAQIIKIAALHRTTDMFGPIPYSQVGKGSFKVAYDSQESVYRSFLKELEEAVQTLDDYSNKSKEVLPAFDIVYNGDVNKWMRFANSLMLRLAIRVRFADAGLAKEYAEKAVKHPAGLINSKELAAQMGKGAGLQMKNPLKVINEEYNDTRMGATIYSYLAGYNDARAAVYFVKNNGFKAVRCGIAKSGDAYNGFTRPNVHEDDPLYWMKASEVCFLKAEGALAGFDMGGSAGDFYNAGIRMSFSENGLDNSSAETYLKDSTRKPANYTDTSNGELSANAPSSITIRWENGATEEEKLERIITQKYLAIFPNGQEAWTEWRRTGYPRQIVVAENKTNSAVLIGNGYDLGGVRRLPYPRTEYEQNGENLHNAISQYLGGVDNAATKVWWDKKSK
# Columns and labels:
# Assay in all cases: glycan array binding signal (z-score within array); higher = stronger binding
# Conditions in all cases: glycan notation: IUPAC condensed, linker removed
# [1] = molecular target: Fuc(a1-2)Gal(b1-3)GalNAc(a1-3)[Fuc(a1-2)]Gal(b1-4)Glc
# In short: (§1)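 Columns mapping to the same glycan were averaged after glycan names were converted to IUPAC-condensed notation. The data come from 3228 arrays in the Consortium for Functional Glycomics database, limited to those with an available protein sequence. Binding is reported as a within-array Z-score averaged across arrays of one protein sequence and across linkers.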
# [2] = molecular target: Fuc(a1-2)Gal(b1-3)GlcNAc(b1-3)Gal(b1-4)Glc
# In short: as §1
# [3] = molecular target: Fuc(a1-2)Gal(b1-3)GlcNAc(b1-3)[Fuc(a1-2)Gal(b1-3)GlcNAc(b1-6)]GalNAc
# In short: as §1
# [4] = molecular target: Fuc(a1-2)Gal(b1-4)[Fuc(a1-3)]GlcNAc(b1-3)Gal(b1-4)[Fuc(a1-3)]GlcNAc
# In short: as §1
# [5] = molecular target: Fuc(a1-2)[Gal(a1-3)]Gal(b1-3)GlcNAc(b1-6)GalNAc
# In short: as §1
# [6] = molecular target: Fuc(a1-2)[Gal(a1-3)]Gal(b1-4)GlcNAc(b1-3)GalNAc
# In short: as §1
# [7] = molecular target: Fuc(a1-2)[GalNAc(a1-3)]Gal(b1-4)GlcNAc(b1-3)Gal(b1-4)GlcNAc(b1-3)Gal(b1-4)GlcNAc
# In short: as §1
# [8] = molecular target: Fuc(a1-3)[Gal(b1-4)]GlcNAc(b1-2)Man(a1-3)[Fuc(a1-3)[Gal(b1-4)]GlcNAc(b1-2)Man(a1-6)]Man(b1-4)GlcNAc(b1-4)GlcNAc
# In short: as §1
# [9] = molecular target: Gal(a1-3)Gal(b1-3)[Fuc(a1-4)]GlcNAc(b1-2)Man(a1-3)[Gal(a1-3)Gal(b1-3)[Fuc(a1-4)]GlcNAc(b1-2)Man(a1-6)]Man(b1-4)GlcNAc(b1-4)GlcNAc
# In short: as §1
# [10] = molecular target: Gal(b1-3)GlcNAc(b1-2)Man(a1-3)[Gal(b1-3)GlcNAc(b1-2)Man(a1-6)]Man(b1-4)GlcNAc(b1-4)[Fuc(a1-6)]GlcNAc
# In short: as §1
# [11] = molecular target: Gal(b1-3)GlcNAc(b1-3)Gal(b1-4)GlcNAc(b1-2)Man(a1-3)[Gal(b1-3)GlcNAc(b1-3)Gal(b1-4)GlcNAc(b1-2)Man(a1-6)]Man(b1-4)GlcNAc(b1-4)GlcNAc
# In short: as §1
# [12] = molecular target: Gal(b1-3)GlcNAc6S
# In short: as §1
# [13] = molecular target: Gal(b1-3)[Fuc(a1-4)]GlcNAc(b1-2)Man
# In short: as §1
# [14] = molecular target: Gal(b1-4)GlcNAc(b1-2)Man(a1-3)Man(b1-4)GlcNAc(b1-4)GlcNAc
# In short: as §1
# [15] = molecular target: Gal(b1-4)GlcNAc(b1-3)Gal(b1-4)GlcNAc
# In short: as §1
# [16] = molecular target: Gal(b1-4)GlcNAc(b1-3)Gal(b1-4)GlcNAc(b1-2)Man(a1-3)[Gal(b1-4)GlcNAc(b1-3)Gal(b1-4)GlcNAc(b1-2)Man(a1-6)]Man(b1-4)GlcNAc(b1-4)[Fuc(a1-6)]GlcNAc
# In short: as §1
# [17] = molecular target: Gal(b1-4)GlcNAc(b1-3)Gal(b1-4)GlcNAc(b1-2)[Gal(b1-4)GlcNAc(b1-3)Gal(b1-4)GlcNAc(b1-6)]Man(a1-6)[Gal(b1-4)GlcNAc(b1-3)Gal(b1-4)GlcNAc(b1-2)Man(a1-3)]Man(b1-4)GlcNAc(b1-4)[Fuc(a1-6)]GlcNAc
# In short: as §1
# [18] = molecular target: Gal(b1-4)GlcNAc(b1-3)Gal(b1-4)GlcNAc(b1-3)Gal(b1-4)GlcNAc(b1-2)Man(a1-3)[Gal(b1-4)GlcNAc(b1-3)Gal(b1-4)GlcNAc(b1-3)Gal(b1-4)GlcNAc(b1-2)Man(a1-6)]Man(b1-4)GlcNAc(b1-4)GlcNAc
# In short: as §1
# [19] = molecular target: Gal(b1-4)GlcNAc(b1-3)Gal(b1-4)GlcNAc(b1-3)Gal(b1-4)GlcNAc(b1-2)Man(a1-3)[Gal(b1-4)GlcNAc(b1-3)Gal(b1-4)GlcNAc(b1-3)Gal(b1-4)GlcNAc(b1-2)Man(a1-6)]Man(b1-4)GlcNAc(b1-4)[Fuc(a1-6)]GlcNAc
# In short: as §1
# [20] = molecular target: Gal3S(b1-4)Glc6S
# In short: as §1
# [21] = molecular target: Gal3S(b1-4)[Fuc(a1-3)]GlcNAc
# In short: as §1
# [22] = molecular target: Gal6S(b1-4)Glc
# In short: as §1
# [23] = molecular target: Gal6S(b1-4)Glc6S
# In short: as §1
# [24] = molecular target: GalNAc(b1-3)Gal
# In short: as §1
# [25] = molecular target: GalNAc(b1-3)Gal(a1-4)Gal(b1-4)GlcNAc
# In short: as §1
# [26] = molecular target: GalNAc(b1-3)Gal(a1-4)Gal(b1-4)GlcNAc(b1-3)Gal(b1-4)Glc
# In short: as §1
# [27] = molecular target: GalNAc(b1-3)GalNAc
# In short: as §1
# [28] = molecular target: GalNAc3S(b1-4)GlcNAc3S
# In short: as §1
# [29] = molecular target: GalNAc6S(b1-4)GlcNAc
# In short: as §1
# [30] = molecular target: Glc(b1-6)Glc
# In short: as §1
# [31] = molecular target: GlcA(b1-6)Gal
# In short: as §1
# [32] = molecular target: GlcNAc(a1-4)Gal(b1-4)GlcNAc(b1-3)Gal(b1-4)GlcNAc
# In short: as §1
# [33] = molecular target: GlcNAc(b1-2)[GlcNAc(b1-4)]Man(a1-3)[GlcNAc(b1-4)][GlcNAc(b1-2)Man(a1-6)]Man(b1-4)GlcNAc(b1-4)GlcNAc
# In short: as §1
# [34] = molecular target: GlcNAc(b1-2)[GlcNAc(b1-6)]Man(a1-6)[GlcNAc(b1-4)][GlcNAc(b1-2)Man(a1-3)]Man(b1-4)GlcNAc(b1-4)GlcNAc
# In short: as §1
# [35] = molecular target: GlcNAc(b1-3)Gal(b1-3)GalNAc
# In short: as §1
# [36] = molecular target: GlcNAc(b1-3)Gal(b1-4)GlcNAc(b1-2)Man(a1-3)[GlcNAc(b1-3)Gal(b1-4)GlcNAc(b1-2)Man(a1-6)]Man(b1-4)GlcNAc(b1-4)GlcNAc
# In short: as §1
# [37] = molecular target: GlcNAc(b1-4)Gal(b1-4)GlcNAc
# In short: as §1
# [38] = molecular target: GlcNAc(b1-6)GalNAc
# In short: as §1
# [39] = molecular target: Kdn(a2-3)Gal(b1-4)GlcNAc
# In short: as §1
# [40] = molecular target: Man(a1-2)Man(a1-6)[Man(a1-3)]Man(a1-6)[Man(a1-2)Man(a1-2)Man(a1-3)]Man
# In short: as §1
# [41] = molecular target: Man(a1-3)[Man(a1-6)]Man(a1-6)[Man(a1-2)Man(a1-3)]Man(b1-4)GlcNAc(b1-4)GlcNAc
# In short: as §1
# [42] = molecular target: Neu5Ac(a2-3)Gal(b1-3)GlcNAc
# In short: as §1
# [43] = molecular target: Neu5Ac(a2-3)Gal(b1-3)[Fuc(a1-4)]GlcNAc
# In short: as §1
# [44] = molecular target: Neu5Ac(a2-3)Gal(b1-4)GlcNAc(b1-2)Man
# In short: as §1
# [45] = molecular target: Neu5Ac(a2-3)Gal(b1-4)GlcNAc(b1-2)[Neu5Ac(a2-3)Gal(b1-4)GlcNAc(b1-6)]Man(a1-6)[Neu5Ac(a2-3)Gal(b1-4)GlcNAc(b1-2)Man(a1-3)]Man(b1-4)GlcNAc(b1-4)GlcNAc
# In short: as §1
# [46] = molecular target: Neu5Ac(a2-3)Gal(b1-4)GlcNAc(b1-3)Gal(b1-4)GlcNAc(b1-3)Gal(b1-4)GlcNAc
# In short: as §1
# [47] = molecular target: Neu5Ac(a2-3)Gal(b1-4)[Fuc(a1-3)]GlcNAc(b1-6)[Neu5Ac(a2-3)Gal(b1-3)]GalNAc
# In short: as §1
# [48] = molecular target: Neu5Ac(a2-6)Gal(b1-4)Glc
# In short: as §1
# [49] = molecular target: Neu5Ac(a2-6)Gal(b1-4)GlcNAc(b1-2)Man(a1-3)Man(b1-4)GlcNAc(b1-4)GlcNAc
# In short: as §1
# [50] = molecular target: Neu5Ac(a2-6)Gal(b1-4)GlcNAc(b1-2)[Neu5Ac(a2-6)Gal(b1-4)GlcNAc(b1-6)]Man(a1-6)[Neu5Ac(a2-6)Gal(b1-4)GlcNAc(b1-2)Man(a1-3)][GlcNAc(b1-4)]Man(b1-4)GlcNAc(b1-4)GlcNAc
# In short: as §1
# [51] = molecular target: Neu5Ac(a2-8)Neu5Ac(a2-3)Gal(b1-3)GalNAc(b1-4)[Neu5Ac(a2-8)Neu5Ac(a2-3)]Gal(b1-4)Glc
# In short: as §1
# [52] = molecular target: Neu5Ac(a2-8)Neu5Ac(a2-8)Neu5Ac(a2-3)[Gal(b1-3)GalNAc(b1-4)]Gal(b1-4)Glc
# In short: as §1
# [53] = molecular target: Neu5Ac(a2-8)Neu5Ac(a2-8)Neu5Ac(a2-8)Neu5Ac(a2-3)[GalNAc(b1-4)]Gal(b1-4)Glc
# In short: as §1
# [54] = molecular target: Neu5Gc(a2-3)Gal(b1-4)[Fuc(a1-3)]GlcNAc
# In short: as §1
binder,measurement,setting,value
B1,glycan array binding signal (z-score),[1],0.024
same,glycan array binding signal (z-score),[2],-0.826
same,glycan array binding signal (z-score),[3],0.287
same,glycan array binding signal (z-score),[4],-0.816
same,glycan array binding signal (z-score),[5],2.8
same,glycan array binding signal (z-score),[6],0.185
same,glycan array binding signal (z-score),[7],1.31
same,glycan array binding signal (z-score),[8],1.04
same,glycan array binding signal (z-score),[9],4.3
same,glycan array binding signal (z-score),[10],1.53
same,glycan array binding signal (z-score),[11],-0.404
same,glycan array binding signal (z-score),[12],2.8
same,glycan array binding signal (z-score),[13],-0.693
same,glycan array binding signal (z-score),[14],0.534
same,glycan array binding signal (z-score),[15],-0.463
same,glycan array binding signal (z-score),[16],2.98
same,glycan array binding signal (z-score),[17],3.42
same,glycan array binding signal (z-score),[18],2.01
same,glycan array binding signal (z-score),[19],3.12
same,glycan array binding signal (z-score),[20],-0.778
same,glycan array binding signal (z-score),[21],-0.801
same,glycan array binding signal (z-score),[22],0.825
same,glycan array binding signal (z-score),[23],0.798
same,glycan array binding signal (z-score),[24],-0.448
same,glycan array binding signal (z-score),[25],0.47
same,glycan array binding signal (z-score),[26],1.12
same,glycan array binding signal (z-score),[27],-0.725
same,glycan array binding signal (z-score),[28],-0.813
same,glycan array binding signal (z-score),[29],-0.336
same,glycan array binding signal (z-score),[30],-0.312
same,glycan array binding signal (z-score),[31],2.77
same,glycan array binding signal (z-score),[32],-0.691
same,glycan array binding signal (z-score),[33],-0.838
same,glycan array binding signal (z-score),[34],-0.844
same,glycan array binding signal (z-score),[35],-0.48
same,glycan array binding signal (z-score),[36],-0.439
same,glycan array binding signal (z-score),[37],-0.828
same,glycan array binding signal (z-score),[38],-0.233
same,glycan array binding signal (z-score),[39],2.84
same,glycan array binding signal (z-score),[40],-0.844
same,glycan array binding signal (z-score),[41],3.49
same,glycan array binding signal (z-score),[42],-0.067
same,glycan array binding signal (z-score),[43],-0.793
same,glycan array binding signal (z-score),[44],2.92
same,glycan array binding signal (z-score),[45],0.079
same,glycan array binding signal (z-score),[46],-0.832
same,glycan array binding signal (z-score),[47],5.64
same,glycan array binding signal (z-score),[48],-0.346
same,glycan array binding signal (z-score),[49],1.48
same,glycan array binding signal (z-score),[50],-0.454
same,glycan array binding signal (z-score),[51],0.648
same,glycan array binding signal (z-score),[52],-0.843
same,glycan array binding signal (z-score),[53],1.92
same,glycan array binding signal (z-score),[54],0.283

# Reference: the supplement of paper PMC8728848
